Test results from PubChem BioAssay (NCI).
The panel holds about 83,000 compounds, 20% with a hit somewhere; the sample as a whole holds those more often.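 Single-dose data. Exposure time 48 hours. Values below 10 considered active.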 Active and inactive are the calls of the source.

What was measured:
Assay in all cases: NCI-60 one-dose screen, 48 h (100 = growth as untreated, 0 = no growth, -100 = all killed)
Conditions in all cases: 10 µM unless noted
SK-MEL-2 melanoma = system: SK-MEL-2 melanoma
EKVX NSCLC = system: EKVX NSCLC
SN12C renal = system: SN12C renal
UO-31 renal = system: UO-31 renal
TK-10 renal = system: TK-10 renal
ACHN renal = system: ACHN renal
CAKI-1 renal = system: CAKI-1 renal
A498 renal = system: A498 renal
CCRF-CEM leukemia = system: CCRF-CEM leukemia
MOLT-4 leukemia = system: MOLT-4 leukemia
SR leukemia = system: SR leukemia
RPMI-8226 leukemia = system: RPMI-8226 leukemia
OVCAR-8 ovarian = system: OVCAR-8 ovarian
OVCAR-5 ovarian = system: OVCAR-5 ovarian
OVCAR-4 ovarian = system: OVCAR-4 ovarian
SK-OV-3 ovarian = system: SK-OV-3 ovarian
IGROV1 ovarian = system: IGROV1 ovarian
OVCAR-3 ovarian = system: OVCAR-3 ovarian
HS 578T breast = system: HS 578T breast
NCI/ADR-RES ovarian = system: NCI/ADR-RES ovarian

Measured: growth

Cc1cc(N/N=C/c2nc(-c3ccc(Cl)cc3)oc2C)c2cc(Br)ccc2n1
active: CCRF-CEM leukemia 4.11% | SR leukemia 4.22% | RPMI-8226 leukemia -15% | OVCAR-8 ovarian 8.16% | OVCAR-4 ovarian -83% | OVCAR-3 ovarian -21.2%
inactive: SK-MEL-2 melanoma 108% | EKVX NSCLC 86.4% | SN12C renal 20.5% | UO-31 renal 55.9% | TK-10 renal 25.2% | ACHN renal 75.8% | CAKI-1 renal 90% | A498 renal 92.6% | MOLT-4 leukemia 15% | OVCAR-5 ovarian 96.1% | SK-OV-3 ovarian 104% | IGROV1 ovarian 63.3% | HS 578T breast 78.6% | NCI/ADR-RES ovarian 14.7%

COc1ccc2nc3cc(Cl)ccc3c(NCCNCC(O)CO)c2c1 (stereo not given)
inactive: SK-MEL-2 melanoma 27.9% | EKVX NSCLC 42% | UO-31 renal 48.9% | TK-10 renal 32.3% | ACHN renal 26.8% | CAKI-1 renal 71.9% | CCRF-CEM leukemia 25% | MOLT-4 leukemia 12.7% | RPMI-8226 leukemia 20.6% | OVCAR-8 ovarian 23.3% | OVCAR-5 ovarian 30.7% | OVCAR-4 ovarian 30.5% | SK-OV-3 ovarian 32.4% | IGROV1 ovarian 19.8% | OVCAR-3 ovarian 26.2% | HS 578T breast 49.6% | NCI/ADR-RES ovarian 87.7%
active: SN12C renal 5.37% | A498 renal 8.45% | SR leukemia 6.64%

CCCCCCCCCCCCCC1=NCCN1CCO
active: CCRF-CEM leukemia 7.19% | MOLT-4 leukemia -1.68% | SR leukemia -4.54%
inactive: SK-MEL-2 melanoma 114% | EKVX NSCLC 112% | SN12C renal 69.2% | UO-31 renal 54.5% | TK-10 renal 123% | ACHN renal 78.1% | CAKI-1 renal 90.7% | A498 renal 108% | RPMI-8226 leukemia 21% | OVCAR-8 ovarian 52.6% | OVCAR-5 ovarian 79.1% | OVCAR-4 ovarian 169% | SK-OV-3 ovarian 107% | IGROV1 ovarian 13.3% | OVCAR-3 ovarian 164% | HS 578T breast 37.9% | NCI/ADR-RES ovarian 84.5%

ClC1=C2NC=NC2n2c(nnc2-c2ccc(Cl)cc2)N1 (stereo not given)
inactive: SK-MEL-2 melanoma 95.8% | EKVX NSCLC 105% | SN12C renal 94.5% | UO-31 renal 92% | TK-10 renal 122% | ACHN renal 109% | CAKI-1 renal 98.8% | A498 renal 73.1% | CCRF-CEM leukemia 99.9% | MOLT-4 leukemia 99.6% | SR leukemia 91.9% | RPMI-8226 leukemia 89.2% | OVCAR-8 ovarian 96.9% | OVCAR-5 ovarian 110% | OVCAR-4 ovarian 116% | SK-OV-3 ovarian 105% | IGROV1 ovarian 119% | OVCAR-3 ovarian 120% | HS 578T breast 112% | NCI/ADR-RES ovarian 108%

CCCCCCCCCCCCNC(=O)[C@H]1CSC(c2ccc(OC)c(F)c2)N1 (stereo not given in full)
active: SK-MEL-2 melanoma -93.7% | EKVX NSCLC -87.4% | SN12C renal -93% | UO-31 renal -99.9% | TK-10 renal -96.3% | ACHN renal -100% | CAKI-1 renal -97.8% | A498 renal -96.3% | CCRF-CEM leukemia -42.5% | MOLT-4 leukemia -66.9% | SR leukemia -50.9% | RPMI-8226 leukemia -53.3% | OVCAR-8 ovarian -51.1% | OVCAR-5 ovarian -98.6% | OVCAR-4 ovarian -96.6% | SK-OV-3 ovarian -98.1% | IGROV1 ovarian -76% | OVCAR-3 ovarian -91.9% | HS 578T breast -49.6% | NCI/ADR-RES ovarian -60.4%

CC(=O)O[C@H]1CC[C@]2(C)[C@H]3CC[C@@H]4[C@H]5[C@H](C(C)C)CC[C@]5(C(=O)OCC(CO)(CO)N=C(N)N)CC[C@@]4(C)[C@]3(C)CC[C@H]2C1(C)C
inactive: SK-MEL-2 melanoma 102% | EKVX NSCLC 88.7% | SN12C renal 13.7% | UO-31 renal 55.1% | TK-10 renal 88% | ACHN renal 83.4% | CAKI-1 renal 81.1% | A498 renal 113% | CCRF-CEM leukemia 11.3% | OVCAR-5 ovarian 99.1% | OVCAR-4 ovarian 87.9% | SK-OV-3 ovarian 91.2% | IGROV1 ovarian 24.3% | OVCAR-3 ovarian 18.9% | HS 578T breast 93.7% | NCI/ADR-RES ovarian 76.8%
active: MOLT-4 leukemia 0.198% | SR leukemia -13.6% | RPMI-8226 leukemia 4.55% | OVCAR-8 ovarian -31.9%

CCN(CC)CC(O)c1cc(-c2ccc(Cl)cc2)nc2c(C)c(Cl)ccc12 (stereo not given)
active: SK-MEL-2 melanoma -68.8% | EKVX NSCLC -63.1% | SN12C renal -86.4% | UO-31 renal -78.8% | TK-10 renal -92.5% | ACHN renal -93.2% | CAKI-1 renal -100% | A498 renal -36.4% | CCRF-CEM leukemia -37.4% | MOLT-4 leukemia -72.4% | SR leukemia -79.5% | RPMI-8226 leukemia -32.2% | OVCAR-8 ovarian -82.7% | OVCAR-5 ovarian -97.3% | OVCAR-4 ovarian -26% | IGROV1 ovarian -84.7% | OVCAR-3 ovarian -100% | HS 578T breast -62.4% | NCI/ADR-RES ovarian -84.7%
inactive: SK-OV-3 ovarian 29.2%

C/C(Cc1ccc(Cl)cc1)=C(\c1ccc(OCCN2CCCCCC2)cc1)c1ccc(OC(=O)C2CCCCC2)cc1
inactive: SK-MEL-2 melanoma 81.6% | EKVX NSCLC 81% | SN12C renal 67% | UO-31 renal 40.9% | TK-10 renal 84.1% | ACHN renal 87% | CAKI-1 renal 80.8% | A498 renal 82% | CCRF-CEM leukemia 55.3% | MOLT-4 leukemia 25.6% | RPMI-8226 leukemia 37.2% | OVCAR-8 ovarian 66.2% | OVCAR-5 ovarian 73.4% | OVCAR-4 ovarian 80.6% | SK-OV-3 ovarian 88.1% | IGROV1 ovarian 46.8% | OVCAR-3 ovarian 71.8% | HS 578T breast 56.3% | NCI/ADR-RES ovarian 70.4%
active: SR leukemia -0.529%
